Cy5 interf NS3h: Cy5 fluorescence interference, HCV helicase counter-screen; 16,000 compounds, 6% hits; Cy5-dT15 DNA with NS3h; actives lie on both sides; signal over control mean, under 1 quenches; fluorescence interference ratio at 100 µM; AID 720488;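 active = compound fluorescence over control fluorescence at most 0.8, a quencher, or at least a set upper limit, an enhancer; inactive = ratio between 0.8 and the set upper limit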
NS3h inh CB: hepatitis C NS3 helicase inhibition, primary screen | 16,000 compounds, 1.6% hits | NS3h Cy5-dT15 DNA binding, fluorescence polarization | inhibition, % at 100 µM | AID 687043;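 active = inhibition above the average over every tested compound plus 3 SD, cut at about 40% in these data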
* = called active by the depositor. Shown are actives, neighbours in structure and some others; about 6.9% of the full set was active somewhere.

Screening O=C1N=c2ccccc2=C1c1sc(Nc2ccc(O)cc2)nc1O returned Cy5 interf NS3h 0.63* and NS3h inh CB 11.
`O=C(c1cc2n(n1)C(C(F)(F)F)CC(c1ccc(F)cc1)N2)N1CCCC1` (stereo unspecified) gave Cy5 interf NS3h 0.75* and NS3h inh CB 8.
For COc1cccc(C=C2C(=O)c3ccccc3C2=O)c1 the results were Cy5 interf NS3h 1 and NS3h inh CB 24.
`COC(=O)c1cnn2c(C(F)(F)F)cc(-c3ccccc3)nc12` gave Cy5 interf NS3h 1 and NS3h inh CB 10.
Screening Cc1cc([N+](=O)[O-])ccc1NC(=O)c1ccccc1 returned Cy5 interf NS3h 1 and NS3h inh CB -19.
For COc1ccc(CNc2cccc(SC)c2)c(OC)c1 the results were Cy5 interf NS3h 1.1 and NS3h inh CB 13.
Screening CCOC(=O)c1c(-c2ccc(C)cc2)csc1NC(=O)C1CC1 returned Cy5 interf NS3h 1 and NS3h inh CB 8.
`CCOc1cc(/C=C2\C(=O)NN(c3ccccc3)C2=O)cc(Br)c1O` gave Cy5 interf NS3h 0.99 and NS3h inh CB 3.
Screening COc1ccc(C(=O)CSc2nnc(Sc3nc4ccccc4[nH]3)o2)cc1 returned Cy5 interf NS3h 0.54* and NS3h inh CB 10.
`COc1c(Cl)cc(C(=O)Nc2ccc(C)cc2[N+](=O)[O-])cc1Cl` gave Cy5 interf NS3h 1.2 and NS3h inh CB 3.
`CC(C)N(C(=O)c1ccc(C(=O)Nc2ccc(Nc3ccccc3)cc2)cc1)C(C)C` gave Cy5 interf NS3h 0.7* and NS3h inh CB 17.
`O=C1S/C(=C\c2ccc(Br)o2)C(=O)N1c1ccc(Cl)cc1` gave Cy5 interf NS3h 0.91 and NS3h inh CB 4.
CS(=O)(=O)N1CCN(Cc2ccncc2)CC1 was read as Cy5 interf NS3h 0.68* and NS3h inh CB -12.
For Cc1ccc(C)n1-c1ccc(Br)cc1C(=O)O the results were Cy5 interf NS3h 1.1 and NS3h inh CB 49*.
Screening O=S(=O)(Nc1ccccc1CO)c1ccccc1 returned Cy5 interf NS3h 1.1 and NS3h inh CB 6.
For CCC(=O)Nc1ccc(NC(=O)COc2cc(C)ccc2C(C)C)cc1 the results were Cy5 interf NS3h 0.93 and NS3h inh CB 20.
`O=C(Nc1cccc(-c2nc3cc(Cl)ccc3o2)c1)c1ccc2c(c1)OCCO2` gave Cy5 interf NS3h 0.71* and NS3h inh CB 11.
For CCCCCNC(=O)c1ccc(C(=O)NCCCCC)cc1 the results were Cy5 interf NS3h 0.99 and NS3h inh CB 4.
Screening O=C(Nc1ccc(Cl)c(Cl)c1)c1cc(Br)ccc1Cl returned Cy5 interf NS3h 1.1 and NS3h inh CB 4.
For O=C(NC(=S)Nc1ccc(S(=O)(=O)Nc2nccs2)cc1)c1sc2ccccc2c1Cl the results were Cy5 interf NS3h 0.92 and NS3h inh CB 26.
Screening CC(C)(C)NC(=O)c1nn2c(c1Br)NC(c1cccs1)CC2C(F)(F)F (stereo unspecified) returned Cy5 interf NS3h 0.82 and NS3h inh CB -6.
CNC(=O)/C=C/c1ccc2c(c1)OCO2 was read as Cy5 interf NS3h 1 and NS3h inh CB 6.
CCOc1ccc(/C=C2\C(=O)NC(=O)N(c3cccc(Br)c3)C2=O)cc1Cl was read as Cy5 interf NS3h 1.2* and NS3h inh CB 13.
`COc1ccc(N(CC(=O)Nc2ccccc2Br)S(C)(=O)=O)c(OC)c1` gave Cy5 interf NS3h 0.98 and NS3h inh CB 7.
`Cc1cccn2c(=O)c(/C=C3\SC(=S)N(Cc4ccccc4)C3=O)c(NCCCn3ccnc3)nc12` gave Cy5 interf NS3h 0.59* and NS3h inh CB 7.
For CCOC(=O)/C(=C1/OC(=O)c2ccccc21)c1ccc([N+](=O)[O-])cc1 the results were Cy5 interf NS3h 1.1 and NS3h inh CB -1.
`CC(O)CNC(=O)C1CC(=O)N(c2ccc(Br)cc2)C1` (stereo unspecified) gave Cy5 interf NS3h 0.98 and NS3h inh CB -1.
For CC1(C)Nc2ccccc2N(Cc2ccccc2)C1=O the results were Cy5 interf NS3h 1 and NS3h inh CB 1.
Screening CCc1ccc(-c2nc3cc(NC(=O)COc4ccccc4[N+](=O)[O-])ccc3o2)cc1 returned Cy5 interf NS3h 1.1 and NS3h inh CB -3.
For CCCCNC(=O)C(CCC(=O)OCc1ccccc1)NC(=O)Cc1ccccc1 (stereo unspecified) the results were Cy5 interf NS3h 0.95 and NS3h inh CB -17.
`CCC(CO)Nc1cc(Cl)ccc1[N+](=O)[O-]` (stereo unspecified) gave Cy5 interf NS3h 0.69* and NS3h inh CB 14.
For CCc1ccccc1NC(=O)CC1S/C(=N/N=C(C)\C=C\c2ccc(OC)cc2)NC1=O (stereo unspecified) the results were Cy5 interf NS3h 1.2* and NS3h inh CB -29.
COc1ccc(OC)c(C2NC(=O)NC(C)=C2C(=O)Nc2ccccc2C)c1 (stereo unspecified) was read as Cy5 interf NS3h 0.91 and NS3h inh CB 2.
For Cc1cccc(C)c1NC(=O)CO/N=C(/N)c1nonc1N the results were Cy5 interf NS3h 0.71* and NS3h inh CB 15.
Screening COc1ccc(N2C(=O)c3ccc(OCCOc4ccc5c(c4)C(=O)N(c4ccc(OC)cc4)C5=O)cc3C2=O)cc1 returned Cy5 interf NS3h 0.64* and NS3h inh CB 2.
For CCc1ccc(S(=O)(=O)Nc2cc(-c3c(O)ccc4ccccc34)c(O)c3ccccc23)cc1 the results were Cy5 interf NS3h 0.78* and NS3h inh CB 9.
Screening CC(=O)Oc1ccc(N2C(=O)c3ccc(C(=O)c4cccc([N+](=O)[O-])c4)cc3C2=O)cc1 returned Cy5 interf NS3h 1 and NS3h inh CB 5.
`Cc1cc(Nc2ccccc2)n(C(=O)c2ccc([N+](=O)[O-])cc2)n1` gave Cy5 interf NS3h 0.74* and NS3h inh CB 10.
`CCOc1ccccc1NC(=O)c1c(NC(=O)c2cccc(F)c2)sc2c1CCCCC2` gave Cy5 interf NS3h 1.1 and NS3h inh CB 2.
`C=CCN1C(=O)/C(=C\c2cccc(OC)c2)SC1=Nc1ccccc1` gave Cy5 interf NS3h 0.98 and NS3h inh CB 14.
`O=[N+]([O-])c1ccc(Cl)cc1NCCOc1ccc(F)cc1` gave Cy5 interf NS3h 0.69* and NS3h inh CB 21.
O=C(NC(Cc1ccccc1)C(=O)Nc1ccccc1)OCc1ccccc1 (stereo unspecified) was read as Cy5 interf NS3h 0.68* and NS3h inh CB 5.
COc1ccc(N(CC(=O)N2CCOCC2)S(=O)(=O)c2ccc(C)cc2)cc1OC was read as Cy5 interf NS3h 1 and NS3h inh CB 13.
Screening CC1=NN(C(=O)c2ccc([N+](=O)[O-])cc2)C(O)(c2ccc(Cl)cc2)C1 (stereo unspecified) returned Cy5 interf NS3h 0.98 and NS3h inh CB 18.
O=c1/c(=C\c2cc(Cl)c(O)c(Cl)c2)sc2nc3ccccc3n12 was read as Cy5 interf NS3h 0.99 and NS3h inh CB 12.
`CCOc1cccc(C(=O)Nc2nnc(-c3cccc(OCC)c3)s2)c1` gave Cy5 interf NS3h 1.1 and NS3h inh CB -7.
Screening Cc1c(Cl)c([N+](=O)[O-])nn1CC(=O)Nc1cc(C(F)(F)F)ccc1Cl returned Cy5 interf NS3h 0.62* and NS3h inh CB 1.
For COC(=O)c1ccccc1NC(=O)CN(c1cc(C)cc(C)c1)S(=O)(=O)c1ccccc1 the results were Cy5 interf NS3h 1 and NS3h inh CB 11.
`CCc1ccc(NC(=O)C(=O)NCCN2CCN(C(=O)c3ccccc3Cl)CC2)cc1` gave Cy5 interf NS3h 0.94 and NS3h inh CB 3.
Screening O=C(Nc1ccccc1)Nc1nnc(SCc2ccc(Cl)cc2Cl)s1 returned Cy5 interf NS3h 1 and NS3h inh CB 7.
